# From the supplement of paper PMC6555819
# Test system: VDR:RXRa (NR concentration 270 nM, RXRa partner concentration 90 nM)
# Assay: PBM binding z-score (relative to random genomic background probes); higher = stronger binding; sequences stand for … in GC…GCGATTGACAGCGTAGAATGAAGG
# Procedure: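 Protein-binding microarray (Agilent 4x180K custom design, double-stranded 60-nt probes: 5' GC cap, 34-nt variable region, 24-nt constant primer region; full probe sequence given). Purified or IVT nuclear receptor:RXRα heterodimers (3:1 NR:RXRα, mostly 270:90 nM) or homodimers were incubated for 1 h in PBS with 2% milk and no ligand, then detected with Alexa488 antibodies. Fluorescence from o1-orientation probes (~5 replicates averaged) was converted to z-scores against 500 random hg19 background probes. Variable regions are seed direct-repeat (DR0–DR5) sites, all their single-nucleotide variants and half-site ablations.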
row,Sequence,PBM binding z-score
1,CTCGAAAGGTCGGTTGAGTTGAGTATACGGATAA,3.45
2,GCTTGCGGGTCAAAGGTTATAGCATGAATAGAAT,5.03
3,GCGACTGGGGCATCGGCAGGTTACCATAACTTAA,-0.199
4,CCTACTGGGCCAACGGTCATTGATTCCAATGCTC,-0.502
5,AGTCGAAGTTCATCTAGGTAACGTAAGATATGCT,3.51
6,AGAATGAGGTTATTGAGATCAGGGAATTGCGGTC,3.35
7,AGTCAAAGTTCAGGACGAGGTATCGTAAAGCACG,2.29
8,CGTCCAAGGTCAAAGGTCAGTGAGGAGATGACGG,6.92
9,ATATGTAGGTTAGCTGGGGTCACTCAGACTAGGC,5.64
10,ATATGTATGTTAGCTGGGGTCATTCAGACTAGGC,5.07
11,TCTTATAGGTAAATGCTAGGTGAAAGTCCGATCT,0.709
12,GCTAGCAGGCCATTTGGATCACTCAATGACGGGC,-0.73
13,TCTAGTTGGTCACGGCGGTCACACACGACGGGTA,1.82
14,TCGACTAGGTTAGTCGGGGCATTCAGCCAACATA,1.81
15,TCTCGAAGGACACGAAGGTCAGAGCTTTCCAGAG,1.86
16,GCGACTGGGGCATCAACAGGTTACCATAACTTAA,0.0297
17,ACTAGCACGCCAAGGGTCACTCAAGATTAGTCCG,2.97
18,CCTTACGGGTCACGATGTTATAGCACGACGAGCG,3.73
19,AGAACGAGAGCAATGAGTTGATAGCACGGGTGGC,1.96
20,TCATATAGGTAATACAGGTCAAAGTCGGCATCTA,4.07

row,Sequence,PBM binding z-score
1,GCATATAGGTAATACAAGGTTAAAGTCCGATTGT,1.6
2,CAAACTAGGTCTCAGAGGTCAAAGTCCGTGCGTA,5.82
3,TCGATTAGGTTAGGGGCATTCAGAATGGCGTCGA,0.781
4,AATCAAAGTTCACTAGGTAACGTAAGATTCAGCT,3.91
5,CCAGACAGGTGAGAAGGTAACTCGGCCTCGATTA,-0.138
6,GCTATTAGTTTAAAGGGCAACCGAATGATTCTCG,0.65
7,ATCTCTAGGTAAAAGTTAAGTGAATCCCGAGGAT,-0.0664
8,TCTATTAGTTGATTAGGGCTACCGAAACAGCGGA,0.473
9,CGACCAAGGTCAATGCTAGGTCAGTGAAAGCATT,4.69
10,CTCAAAAGGTCGGTTGAGGTGAGTATACGGATAA,2.54
11,GCTTGTAGTTCAAGGTTAAGAAAGACTAAGCTAA,1.46
12,ACTCGGCGGACAAAGGTCAGAGCTACGCCAGTGA,2.44
13,GCCGACAGGTGAAACGCAGGTAACTCAGGGTGGC,-0.543
14,TCTCGGAGGACACGAAAGTCAGAGCTTTCCAGAG,-0.402
15,CCTACTGGGCCACGAAAGGTCATTGTTTCAGTGA,4.25
16,CCTACTGGCCCATTCAGAGGTCATTGATCATATG,3.58
17,TCTCGGGGGACACGAAGGTCAGAGCTTTCCAGAG,3.72
18,CCTTACGGGTCACGAGGTTATAGCTCGACGAGCG,5.07
19,CCGCCTGGGGCATAAGGTTACCATAAGCCAGCCC,0.151
20,CCTTACGGGTCAAAGTTATAGCACGGGTGGTACG,3.54
